PubChem BioAssay (NCI)
About 83,000 compounds went through this panel and 20% of them were active in at least one assay; those are over-represented in the sample as a whole.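 Cells were grown in 96-well plates and exposed to the test compound at a single concentration for 48 hours; results are reported as percent growth, with values below 10 considered active.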 A number with no mark means an inactive call. Active and inactive are the calls of the source.

What was measured:
Assay in all cases: NCI-60 one-dose screen, 48 h (100 = growth as untreated, 0 = no growth, -100 = all killed)
Conditions in all cases: 10 µM unless noted
NCI-H23 lung = tested on: NCI-H23 lung
NCI-H226 lung = tested on: NCI-H226 lung
NCI-H322M lung = tested on: NCI-H322M lung
HOP-62 NSCLC = tested on: HOP-62 NSCLC
NCI-H460 lung = tested on: NCI-H460 lung
HOP-92 NSCLC = tested on: HOP-92 NSCLC
NCI-H522 lung = tested on: NCI-H522 lung
A549/ATCC NSCLC = tested on: A549/ATCC NSCLC
786-0 renal = tested on: 786-0 renal
COLO 205 colon = tested on: COLO 205 colon
DU-145 prostate = tested on: DU-145 prostate
K-562 leukemia = tested on: K-562 leukemia
MALME-3M melanoma = tested on: MALME-3M melanoma
MDA-MB-231 breast = tested on: MDA-MB-231 breast
RXF 393 renal = tested on: RXF 393 renal
SF-268 CNS = tested on: SF-268 CNS
SF-295 CNS = tested on: SF-295 CNS
SF-539 CNS = tested on: SF-539 CNS
UACC-257 melanoma = tested on: UACC-257 melanoma
M14 melanoma = tested on: M14 melanoma

SMILES	growth (NCI-H23 lung)	growth (NCI-H226 lung)	growth (NCI-H322M lung)	growth (HOP-62 NSCLC)	growth (NCI-H460 lung)	growth (HOP-92 NSCLC)	growth (NCI-H522 lung)	growth (A549/ATCC NSCLC)	growth (786-0 renal)	growth (COLO 205 colon)	growth (DU-145 prostate)	growth (K-562 leukemia)	growth (MALME-3M melanoma)	growth (MDA-MB-231 breast)	growth (RXF 393 renal)	growth (SF-268 CNS)	growth (SF-295 CNS)	growth (SF-539 CNS)	growth (UACC-257 melanoma)	growth (M14 melanoma)
N#Cc1c(N2CCOCC2)nc(=S)[nH]c1-c1ccco1	74.5%	63.2%	74.5%	35.7%	50.1%	-11.6% (active)	49.6%	83.6%	65.8%	75.7%	79.2%	88.4%	2.17% (active)	61.1%	71.3%	77.3%	47.4%	78.5%	92.8%	39.8%
CSc1nc(=S)c2nc(SC)n(-c3ccccc3)c2[nH]1	103%	90.8%	96.8%	85.5%	95.5%	77.6%	70.1%	97.8%	101%	101%	108%	98.5%	109%	105%	108%	96.4%	105%	103%	96.3%	–
O=c1c2c3c(sc2n2cnnc2n1Cc1ccccc1)CCCC3	100%	85%	104%	119%	97.7%	89.8%	79.2%	91.7%	100%	83.3%	106%	69.9%	95.8%	96.6%	101%	107%	57.1%	93.5%	131%	164%
CC(=O)Nc1ccc(C=Nc2ccc3ccccc3c2)cc1	105%	100%	111%	114%	111%	81.6%	13.5%	106%	106%	115%	112%	105%	111%	109%	108%	105%	119%	107%	103%	97%
Cn1cc(-c2noc(-c3cn(C)c4ncc(F)cc34)n2)c2ccccc21	75.1%	76.7%	41.3%	36.3%	22.9%	62%	66.2%	37.9%	33.6%	66.7%	79.2%	77%	66%	55.1%	73.1%	71.4%	49.6%	75.2%	101%	71.7%
C#CC(OC(=O)N(C)C)(c1ccccc1)c1ccc(F)cc1 (centres undefined)	98.7%	89.7%	128%	116%	96.7%	92.9%	83.2%	75%	120%	158%	105%	120%	142%	101%	87.7%	91.1%	115%	107%	87.8%	129%
COc1ccc2nc3cc(Cl)ccc3c(Nc3ccc(O)c(CN4CCCC4)c3)c2c1	47.3%	97.5%	7.91% (active)	26.9%	-27.4% (active)	31.9%	-40.7% (active)	27.7%	-21.8% (active)	-19.8% (active)	-9.64% (active)	-6.52% (active)	-86.6% (active)	11.7%	-84% (active)	38.5%	8.91% (active)	-87.4% (active)	-81.1% (active)	-83.2% (active)
CNc1cc(C(=O)O)nc(NC)n1	100%	98.8%	95.7%	103%	99.2%	87.1%	97.1%	101%	105%	105%	103%	101%	95.6%	93.1%	96%	100%	100%	94.6%	94.4%	92.7%
